Screen size: about 370,000 compounds; about 3,000 (0.81%) were called active.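 How the source made its calls: active means activity above about 14% (limit read from the data; passing the limit was not always enough); inactive means the rest.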 The entries come from a sample that favours actives as a whole.
The compounds below were run against Nuclear receptor subfamily 1 group D member 1 (Homo sapiens) (UniProt P20393) (assay: Rev-erbα–DNA interaction modulation – biochemical, FITC-DNA, fluorescence polarization, uHTS, primary screen (AID 1259318;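 further: 0% = DMSO wells with 35 nM protein and 100% = DMSO wells with 750 nM protein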)). Conditions: Rev-erbα–FITC-DNA binding, 90 min, at 10 µM, stronger effect = higher value.
Sequence of Nuclear receptor subfamily 1 group D member 1 (Homo sapiens) (P20393 whole entry, looked up): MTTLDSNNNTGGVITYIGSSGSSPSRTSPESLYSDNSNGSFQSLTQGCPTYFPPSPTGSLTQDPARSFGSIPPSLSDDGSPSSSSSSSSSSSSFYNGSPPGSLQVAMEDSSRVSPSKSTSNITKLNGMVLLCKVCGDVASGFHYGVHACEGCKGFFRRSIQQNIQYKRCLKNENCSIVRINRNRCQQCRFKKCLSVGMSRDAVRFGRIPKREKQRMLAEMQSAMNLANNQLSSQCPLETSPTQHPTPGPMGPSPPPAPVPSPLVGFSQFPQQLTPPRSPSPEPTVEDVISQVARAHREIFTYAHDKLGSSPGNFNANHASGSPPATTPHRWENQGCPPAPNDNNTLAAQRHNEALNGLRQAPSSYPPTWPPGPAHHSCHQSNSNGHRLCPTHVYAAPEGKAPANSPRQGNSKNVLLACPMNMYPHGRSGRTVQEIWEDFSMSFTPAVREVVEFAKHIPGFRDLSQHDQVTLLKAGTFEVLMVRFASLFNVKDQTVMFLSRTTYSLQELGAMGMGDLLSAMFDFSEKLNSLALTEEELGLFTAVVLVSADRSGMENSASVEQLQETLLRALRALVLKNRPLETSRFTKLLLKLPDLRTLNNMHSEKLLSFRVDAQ

| Structure (SMILES) | activity |
| --- | --- |
| COc1ccc(CCNc2cc(C)nc3c(-c4ccc(Cl)cc4)c(C)nn23)cc1OC | 7% (inactive) |
| C=C(C)C(=O)O[C@H]1C/C(C)=C\C(=O)/C=C(\C)[C@H](O)[C@@H]2OC(=O)C(=C)[C@@H]21 | -13.3% (inactive) |
| NC(=O)CC(NC(=O)Cc1ccc(Br)cc1)c1ccc(NC2CC3CCC2C3)c([N+](=O)[O-])c1 (stereo unspecified) | -0.82% (inactive) |
| C/C(Cc1ccccc1)=N\NC(=O)CNC(=O)c1cccc(Br)c1 | -0.21% (inactive) |
| Cc1c(C=O)c2ccccn2c1C(=O)c1ccncc1 | -1.4% (inactive) |
| C[n+]1ccc(/C=C/c2c[nH]c3ccccc23)cc1 | 169% (active) |
| COc1cc(OC)cc(-c2c(C#Cc3ccsc3)c3cc(-c4ccc(OC)cc4F)ccc3n2C)c1 | -0.12% (inactive) |
| COc1ccc(-c2c(C#Cc3ccsc3)c3cc(-c4ccc(CN5CCOCC5)cc4)ccc3n2C)cc1 | 3.65% (inactive) |
| C#CCNc1nc(C(C)C)nc2c1nnn2Cc1ccccc1F | 2.17% (inactive) |
| CO/N=C(/C(=O)N[C@@H]1C(=O)N2C(C(=O)O)=C(CSc3nc(=O)c(O)nn3C)CS[C@H]12)c1csc(N)n1 | -8.75% (inactive) |
| CCOc1cccc(C(=O)Nc2cnn(Cc3ccccc3)c2)c1 | -1.52% (inactive) |
| Cc1cccc(NC(=O)c2cc(S(=O)(=O)N3CCC4(CC3)OCCO4)ccc2F)c1 | -2.46% (inactive) |
| CC(=O)OCC(=O)[C@@]1(O)CCC2C3CCC4=CC(=O)C=C[C@]4(C)[C@@]3(F)[C@@H](O)C[C@@]21C (stereo partly specified) | -0.05% (inactive) |
| CCc1ccccc1NC(=O)c1cc(-c2ccc3c(c2)OCO3)on1 | 21.2% (active) |
| COc1ccc(C)cc1Nc1nc(C)nc2c1oc1ccccc12 | 53.9% (active) |
| COC(=O)[C@]1(C)N[C@H](CN(C)C(=O)c2ccc(C(C)(C)C)cc2)[C@@H]2C(=O)N(C)C(=O)[C@@H]21 | -0.45% (inactive) |
| CCCCCCSc1ccc(-c2nc3ccc(Cl)cn3c2NCc2ccccc2)cc1 | 24% (active) |
| Cc1ccc2c(C(=O)CN3CCCC3)c(C)[nH]c2c1 | -0.66% (inactive) |
| COc1ccc(C2(C#N)CCC(C(=O)O)CC2)cc1OC1CCCC1 (stereo unspecified) | -2.5% (inactive) |
| COc1ccc(C2=NN(C(=O)CSc3nc(=O)n4ccc(C)cc4n3)C(c3ccc(C)cc3)C2)cc1 (stereo unspecified) | 37.8% (active) |
| O=C(CNC(=O)c1ccc(Cl)cc1Cl)NCC(=O)Nc1ccccc1N1CCOCC1 | -3.17% (inactive) |
| Cc1cc(C)c2c(-c3ccc(F)cc3)c(C#N)c(=O)n(C)c2n1 | 56.8% (active) |
| COc1ccc(-n2ncc3c(N4CCc5ccccc54)ncnc32)cc1 | 56.3% (active) |

| Structure (SMILES) | activity |
| --- | --- |
| CC(NC(=O)C(C)(C)C)C(c1cccs1)N1CCN(Cc2ccccc2)CC1 (stereo unspecified) | -5.62% (inactive) |
| CCOC(=O)N1CCN(C(=O)COCc2cc(-c3ccc4c(c3)OCO4)on2)CC1 | 2.06% (inactive) |
| CCCc1nnc(NC(=O)CCC(=O)NC2CC2)s1 | -1.12% (inactive) |
| COc1ccccc1CC1(C)C(=O)Nc2ccc(OC(F)(F)F)cc21 (stereo unspecified) | 51.9% (active) |
| Cc1ccc(NC(=S)NNC(=O)CSc2nnc(SCc3ccccc3Cl)s2)cc1 | 3.4% (inactive) |
| CCNC(=O)CC1C(=O)N(c2ccc(OC)cc2)C(=O)N1CCOC (stereo unspecified) | -2.32% (inactive) |
| COc1cc2c(cc1NC(=O)CN1CCN(S(=O)(=O)c3ccc(F)cc3)CC1)oc1ccccc12 | 14.1% (active) |
| CN(C(=O)COC(=O)Cn1cnc2c1c(=O)n(C)c(=O)n2C)C1(C#N)CCCCC1 | 0.32% (inactive) |
| CC(=O)c1c(C)n([O-])c2ccccc2[n+]1=O | 4.5% (inactive) |
| Cc1sc2ncnc(N3CCC(C(=O)Nc4ccc(F)cc4Cl)CC3)c2c1C | 8.75% (inactive) |
| Cc1sc2ncn(CC(=O)NCCCC(=O)N3CCN(c4ccccc4F)CC3)c(=O)c2c1C | -0.15% (inactive) |
| Cc1ccc(NC(=O)CSc2sc3c(O)cc(=O)[nH]c3c2C#N)cc1C | -17.5% (inactive) |
| COc1ccc(-c2ccc3nnc(SCC(=O)Nc4ccc(NC(C)=O)cc4)n3n2)cc1 | -7.04% (inactive) |
| COc1cc2c(cc1NC(=O)COC(=O)/C=C/c1ccccc1)oc1ccccc12 | -1.34% (inactive) |
| CCCCNC(=O)CSc1nccn1Cc1ccccc1 | -5.53% (inactive) |
| O=C(CCc1ccc(S(=O)(=O)N2CCOCC2)cc1)Nc1ccc2ccccc2c1 | -2.19% (inactive) |
| Cc1nn(CCOc2ccc(Br)cc2)c(C)c1[N+](=O)[O-] | 3.89% (inactive) |
| NC1=NC(c2ccc([N+](=O)[O-])cc2)N(c2ccc(F)cc2)C(N)=N1 (stereo unspecified) | 5.54% (inactive) |
| CC/C(=C(/c1ccccc1)c1ccc(OCC[N+](C)(C)C)cc1)c1ccccc1 | -1.77% (inactive) |
| COc1cccc(N2CCN(CC(=O)N(C)Cc3ccc(F)cc3)CC2)c1 | -5.17% (inactive) |
| Oc1ccc2ccc3cccc[n+]3c2c1 | 34.3% (active) |
| N#C/C(=C\c1cccnc1)C(=O)Nc1ccc(SC(F)F)cc1 | -6.19% (inactive) |
| CCOC(=O)c1c(NC(C)=O)sc2c(O)c(Br)ccc12 | -1.09% (inactive) |

| Structure (SMILES) | activity |
| --- | --- |
| COC(=O)c1ccc(CN2CCCC(C(=O)Nc3cccc(-n4cnnn4)c3)C2)cc1 (stereo unspecified) | 1.49% (inactive) |
| Cc1cc(C)c(/C=C2\C(=O)Nc3ccccc32)[nH]1 | 22.7% (active) |
| CCOC(=O)c1c(NC(=O)CN2C(=O)NC3(CCC(C)CC3)C2=O)sc(C)c1CC (stereo unspecified) | 21.8% (active) |
| O=C(c1cccs1)N1CCCC(c2nc(-c3ccc(F)cc3)no2)C1 (stereo unspecified) | 1.09% (inactive) |
| O=S(=O)(c1ccccc1)c1nc(-c2ccccc2F)oc1NCc1cccnc1 | -3.4% (inactive) |
| NCC[C@@H](O)C(=O)N[C@@H]1C[C@H](N)[C@@H](O[C@H]2O[C@H](CN)[C@@H](O)[C@H](O)[C@H]2O)[C@H](O)[C@H]1O[C@H]1O[C@H](CO)[C@@H](O)[C@H](N)[C@@H]1O | -0.91% (inactive) |
| CC(C)(C)c1ccc(/C=C2\SC(=O)N=C2N)cc1 | 0.2% (inactive) |
| COc1ccc(CCNC(=O)CSc2nc(C)nc3c2oc2ccccc23)cc1OC | -3.78% (inactive) |
| O=C1C(=O)N(Cc2ccc(-c3ccsc3)cc2)c2ccc(OC(F)(F)F)cc21 | -0.04% (inactive) |
| COc1ccccc1C(=O)Nc1ccnn1C1CCN(Cc2cnn(C)c2)CC1 | 4.21% (inactive) |
| COc1ccc(S(=O)(=O)N2CCN(c3ncnc4c(-c5ccccc5)nsc34)CC2)cc1 | 27.5% (active) |
| CC(C)(C)NC(=O)C(c1cccnc1)N(C(=O)c1cnco1)c1ccc(C(C)(C)C)cc1 (stereo unspecified) | 0.3% (inactive) |
| CCOC(=O)c1ccc(NC(=O)Cn2cnc3cc(C)c(C)cc32)cc1 | 1.51% (inactive) |
| N#C/C(C(=O)N1CCOCC1)=C1/SC(Cc2ccc(F)cc2)C(=O)N1c1ccccc1 (stereo unspecified) | 5.35% (inactive) |
| COc1ccc(-c2csc3ncnc(N4CCN(S(=O)(=O)c5ccccc5C#N)CC4)c23)cc1 | 28.3% (active) |
| Cc1cc(Nc2cccc(C)c2C)n2ncnc2n1 | 0.88% (inactive) |
| COc1ccc(-c2nc3n(c(=O)c2C#N)CCS3)c(OC)c1 | 0.62% (inactive) |
| CCC(C(=O)NC1CCCC1)N(C(=O)c1snc(C(N)=O)c1N)c1ccc2c(c1)OCCO2 (stereo unspecified) | 34.2% (active) |
| CSc1ccc(Cl)c(C(=O)OCC(=O)N2CC(C)OC(C)C2)c1 (stereo unspecified) | -1.82% (inactive) |
| O=C(O)c1ccn(COc2ccc(Br)cc2)n1 | -0.74% (inactive) |
| COc1ccc(-n2nc3c(c2NC(=O)c2ccc(N4C(=O)CCC4=O)cc2)CSC3)cc1 | 1.69% (inactive) |
| Nn1c(SCC(=O)Nc2cccc3ccccc23)nnc1-c1cc(-c2ccc(F)cc2)n[nH]1 | 0.84% (inactive) |
| CN(C(=O)CSc1nnc(-c2n[nH]c3ccccc23)o1)c1ccccc1 | -0.39% (inactive) |

| Structure (SMILES) | activity |
| --- | --- |
| Cc1nc2c(c(C)nn2-c2ccccc2)c(C)c1C | 9.78% (inactive) |
| CC1(C)NC(=O)N(CC(=O)Nc2cc(C(F)(F)F)cc(C(F)(F)F)c2)C1=O | 3.72% (inactive) |
| CCCCNc1c(-c2cccc(Sc3ccc(OC)cc3)c2)nc2ccccn12 | -0.18% (inactive) |
| CCNC(=O)C1(C)CCCN(C(=O)c2c(C)noc2C)C1 (stereo unspecified) | -9.88% (inactive) |
| Cc1[nH]c2ccccc2c1CC(=O)Nc1ccc(Nc2cccnc2)c(-c2cccc(Cl)c2)c1 | 3.32% (inactive) |
| CC(Oc1ccccc1)C(=O)N[C@@H]1C(=O)N2[C@@H]1SC(C)(C)[C@@H]2C(=O)O (stereo partly specified) | -0.45% (inactive) |
| COc1ccc(/C=C2\CC3(OC(C)=O)CCCN2C3)cc1 (stereo unspecified) | 1.87% (inactive) |
| O=C(Nc1cc(Cl)cc(Cl)c1)OCCN1CCCC12CCC(c1ccccc1)CC2 (stereo unspecified) | -2.58% (inactive) |
| COc1ccccc1NC(=O)COc1ccc(C(=O)OCC(=O)N(C(C)C)C(C)C)cc1OC | 0.89% (inactive) |
| CCOc1ccc(C)cc1S(=O)(=O)NC1CCCCCC1 | 4.62% (inactive) |
| CN(CCc1ccccn1)S(=O)(=O)c1ccc2c3c(cccc13)C(=O)N2 | 1.1% (inactive) |
| Cc1ccc(-c2nc3c(C)cc(Br)cn3c2Cc2ccccc2)cc1 | 27% (active) |
| COC(=O)C12C=C3CC(c4ccccc4)=C3C(=O)N1Cc1[nH]c3ccccc3c1C2 (stereo unspecified) | -0.17% (inactive) |
| O=C(Nc1cc(S(=O)(=O)N2CCOCC2)ccc1OCC(F)(F)F)c1ccc(N2CCCC2=O)cc1 | 3.86% (inactive) |
| COc1ccc(OCC(=O)Nc2cc(C)c(Cl)cc2OC)c([N+](=O)[O-])c1 | 1.26% (inactive) |
| CN(CC(=O)NCCc1ccc(F)cc1)CC(=O)Nc1ccc(F)c(F)c1F | -0.12% (inactive) |
| O=C(Nc1ccccc1F)c1ccccc1-c1ccccc1 | 8.73% (inactive) |
| CCC1CCC2(CC1)NC(=O)N(CC(=O)Nc1ccc(OC)cc1)C2=O (stereo unspecified) | -2.27% (inactive) |
| CCC(=O)Nc1ccc2c(c1)C(=O)N(C)[C@H]1CC[C@H](CC(=O)NCCOC)O[C@@H]1CO2 | 9.28% (inactive) |
| Oc1c(Br)cc(/C=N/NC(=S)NCC2CCCO2)cc1Br (stereo unspecified) | -2.6% (inactive) |
| COc1ccccc1N1CCN(CC(=O)Nc2ccnn2C2CCCC2)CC1 | 15.8% (active) |
| CCOc1ccc(-n2c(SCC(=O)Nc3cc(C)c(NC(=O)c4ccccc4)cc3OC)nnc2-c2cccc(Cl)c2)cc1 | -3.54% (inactive) |
